Reference: PubChem BioAssay (NCI)
Compounds without any hit were thinned out: in the full panel of roughly 83,000, 20% have a hit.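 Interpretation: 100, growth as untreated; towards 0, rising growth inhibition; 0, no net growth; 0 to -100, cell death. Compounds scoring below 10 were considered active.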 Unmarked numbers belong to inactive results. Active and inactive are the calls of the source.

The molecules below were run on SNB-75 CNS (assay: NCI-60 one-dose screen, 48 h (100 = growth as untreated, 0 = no growth, -100 = all killed)). Conditions: 10 µM unless noted.

**Q.** With `CC(C)(C)N1CCC1CN` (stereo not drawn) as the molecule, how does the growth read?
**A.** 87.4%

**Q.** For `C=C1C(=O)O[C@H]2[C@H]1CC/C(COC(=O)c1cc3cc(OC)ccc3[nH]1)=C\CC[C@@]1(C)O[C@@H]21`, which growth is on record?
**A.** -68.5% (active)

**Q.** Which growth does the source give for `CC[C@]1(O)C[C@@H]2CN(CCc3c([nH]c4ccccc34)[C@@](C(=O)OC)(c3cc4c(cc3OC)N(C)[C@H]3[C@@](O)(C(N)=O)[C@H](O)[C@]5(CC)[C@@H]6C[C@@H]6CN6CC[C@]43[C@@H]65)C2)C1` here?
**A.** 50.8%

**Q.** Which growth does the source give for `Cc1nn(-c2ccc(F)cc2)c2ncnc(Nc3ccc(NC(=O)Nc4ccc(Cl)c(C(F)(F)F)c4)cc3)c12` here?
**A.** 32.4%

**Q.** Which growth does the source give for `O=C(N/N=C/c1ccccc1O)c1ccccc1Nc1ccnc(C(F)(F)F)c1` here?
**A.** 20.7%

**Q.** For `CC(=O)O[C@H]1[C@@H]2OC(=O)C(CSc3ccccc3)[C@@H]2C[C@H]2O[C@]2(C)CC/C=C(\C)CCC[C@@H]1C` (stereo partly drawn), which growth is on record?
**A.** 37.1%

**Q.** How did the growth turn out when `C#CCOc1ccc2ncnc(N3CCC(NC(=O)CCl)CC3)c2c1` was run?
**A.** 24.2% [8.25 µM]

**Q.** How did the growth turn out when `CCC(=O)c1ccc(Cl)s1` was run?
**A.** 91.4%

**Q.** Which growth does the source give for `O=C1CC[C@H](c2ccc(O)c3c2C(=O)[C@@H]2O[C@@H]2C3=O)c2cccc(O)c21` here?
**A.** 81.3%

**Q.** For `COc1ccc(S(=O)(=O)N2CC3(COC3)C2)cc1NC(=O)c1[nH]c(C)c2c1CCCCC2=O`, which growth is on record?
**A.** 19.4%

**Q.** `O=C1/C(=C/c2ccc3c(c2)OCO3)SC(=S)N1CCc1ccc(O)cc1` was tested. Which growth did it give?
**A.** 83.7%

**Q.** Which growth does the source give for `Oc1ccccc1-c1nnc(CNc2ccc(Cl)cc2)o1` here?
**A.** 50.3%

**Q.** For `Cc1ccc(OC(=O)c2ccc(Cl)cc2)cc1`, which growth is on record?
**A.** 77.1%

**Q.** For `O=C(CCCCC(=O)N/N=C\c1ccccc1O)N/N=C\c1ccccc1O`, which growth is on record?
**A.** 69.6%

**Q.** Which growth does the source give for `Cc1ccc(NC(=O)/C=C/c2ccccc2)c(C(N)=O)c1` here?
**A.** 11.3%

**Q.** How did the growth turn out when `CN1CCN(CCCOc2cccc3nc(Nc4ccc(Cl)c(F)c4)ccc23)CC1` was run?
**A.** 48.2%

**Q.** How did the growth turn out when `NC1=C(Cl)C(=O)c2ccc(S(N)(=O)=O)cc2C1=O` was run?
**A.** -100% (active)

**Q.** Which growth does the source give for `O=C1c2cc3c(cc2-c2c1c1ccc(Cl)cc1c(=O)n2CCCN1CCOCC1)OCO3` here?
**A.** 84.2%

**Q.** Which growth does the source give for `O=C1C=CC(=O)N1c1ccc2c(c1)Cc1cc(F)ccc1-2` here?
**A.** 75.8%

**Q.** How did the growth turn out when `FC(F)(F)c1nc2c(NCc3ccc(-c4ccccc4)cc3)cccc2[nH]1` was run?
**A.** 90.7%

**Q.** Which growth does the source give for `OC(c1cc2cc(Cl)c(Cl)cc2c2cc(C(F)(F)F)ccc12)C1CCCCN1` (stereo not drawn) here?
**A.** -64% (active)

**Q.** With `Brc1ccc(-c2csc(Nc3ccccn3)n2)cc1` as the molecule, how does the growth read?
**A.** 93.4%

**Q.** How did the growth turn out when `O=C(Cc1ccccc1Nc1c(Cl)cccc1Cl)NN1C(=O)/C(=C/c2ccc(Br)cc2)SC1=S` was run?
**A.** 86.4%

**Q.** For `COc1ccc(C2CC(c3ccc(Cl)cc3)=NN2/C=C2\SC(=S)N(NC(=O)Cc3ccccc3Nc3c(Cl)cccc3Cl)C2=O)cc1` (stereo not drawn), which growth is on record?
**A.** 58.4%

**Q.** `CCOC(=O)c1csc(NC(=O)COc2cccc(/C=C3\CSc4ccccc4C3=O)c2)n1` was tested. Which growth did it give?
**A.** -33.7% (active)

**Q.** Which growth does the source give for `Cn1cc(-c2nonc2-c2c[nH]c3ccccc23)c2cccnc21` here?
**A.** 21.2%

**Q.** With `COc1cc(/C=C/c2cc(/C=C/c3ccc(O)c(OC)c3)n(-c3c(C)cccc3C)c(=O)n2)ccc1O` as the molecule, how does the growth read?
**A.** -12.4% (active)

**Q.** `COc1cccc(C2=NN3C(C2)c2cc(Br)cc(OC)c2OC32CCN(Cc3ccccc3)CC2)c1` (stereo not drawn) was tested. Which growth did it give?
**A.** 89.5%

**Q.** How did the growth turn out when `CC(C)(C)c1cc(C(C)(C)C)cc(S(=O)(=O)Nc2cc3ccccc3cc2C(=O)NCCN)c1` was run?
**A.** 63.4%

**Q.** Which growth does the source give for `O=C(N(c1ccccc1)c1ccccc1)n1ccc2nc(Cl)nc(Cl)c21` here?
**A.** 38.3%

**Q.** With `Cc1[nH]c(-c2cc(N)ccc2Cl)c2c1C(=O)CCCC2` as the molecule, how does the growth read?
**A.** 1.7% (active)

**Q.** With `NC(=O)c1cc(Cl)ccc1NC(=O)/C=C/c1ccccc1` as the molecule, how does the growth read?
**A.** 0.0967% (active)

**Q.** For `Cn1ncc2c(=O)nc3c(-c4ccccc4)n[nH]n3c21`, which growth is on record?
**A.** 96.3%

**Q.** With `Cn1cc(C(=O)c2nc(-c3c[nH]c4ccc(Br)cc34)no2)c2cc(F)ccc21` as the molecule, how does the growth read?
**A.** 74.8%

**Q.** With `Cc1[nH]c(-c2ccc3cc[nH]c3c2)c2c1C(=O)CCCC2` as the molecule, how does the growth read?
**A.** 6.65% (active)

**Q.** `O=C1/C(=C(/c2ccccc2)N2CCOCC2)Cc2ccccc21` was tested. Which growth did it give?
**A.** 50.3%

**Q.** Which growth does the source give for `Cn1c(NCCc2ccc(O)c(O)c2)nc2c1c(=O)n(Cc1ccc(Cl)c(Cl)c1)c(=O)n2C` here?
**A.** 56.1%

**Q.** For `Cc1nn(-c2ccc(F)cc2)c2ncnc(Oc3ccc(NC(=O)Nc4ccc(Cl)c(C(F)(F)F)c4)cc3)c12`, which growth is on record?
**A.** 88.1%
